Bioassay records as filed in PubChem.
Only some compounds are listed: those with a hit (about 21% of all), similar ones and a draw of the others.
CHX counter – counter-screen for Shiga toxin inhibitors: cycloheximide protein synthesis inhibition | cell reporter, cycloheximide protein synthesis inhibition counterscreen | max response, % | hit rate 12% among 300,000; in the data active = max response mostly above about 13%, no sharp cut-off; inactive = mostly below about 14%; also: read at 38.3 µM for the half of the compounds with a filed dose; 0% is about no effect
Pf growth 96h – P. falciparum growth inhibition at 96 hours. AID 504834. P. falciparum luciferase reporter growth, 96 h. Potency, µM (doses to about 28.7 µM), for the others: top-dose activity change, negative = inhibition, usual class: inhibitors. hit rate 6.9% among 320,000; also: potency is read from the fitted curve at half-maximal effect; % is scaled to controls: 0 for no effect and ±100 for the full control effect
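Compounds incubated with erythrocytes infected by luciferase-expressing P. falciparum (2% hematocrit, 0.05% parasitemia final) for 96 hours, 37 C in 5% CO2. Growth inhibition scored as decreased luciferase luminescence.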
Sm TGR block – S. mansoni TGR enzyme inhibition | Q962Y6 | hit rate 3% among 360,000 | purified TGR, DTNB reduction, TNB absorbance 405 nm | Potency, µM (series often up to 114 µM), without a hit: top-dose activity change, negative = inhibition, actives largely listed as inhibitors; also: potency is read from the fitted curve at half-maximal effect; % is scaled to controls: 0 for no effect and ±100 for the full control effect; nearly all actives have a fitted effect of over 60% in size
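TGR 20 nM + NADPH 100 uM (dispensed conc.), cpd preinc 15 min RT; start with NADPH (500 uM addition) then DTNB (15 mM addition). Kinetic TNB absorbance, 405 nm filter. Four-parameter Hill fit across titration.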
Shiga inhibitor – blocks Shiga toxin action in Vero cells; inhibition, % at 38.7 µM; AID 2315; hit rate 9.2% among 290,000; Vero cells, Shiga toxin protein synthesis inhibition reporter; in the data active = inhibition mostly above about 28%, no sharp cut-off; inactive = mostly below about 43%; also: 0% is about no effect
NS1 inh – influenza NS1 inhibition; Potency, µM (series often up to 46.1 µM), inactives show at the highest dose activity, positive = more growth; hit rate 0.4% among 270,000; calls by dose curve; also: potency is read from the fitted curve at half-maximal effect; actives are rising curves; nearly all actives have a fitted effect of over 50% in size
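Compounds were scored for reversing the slow growth caused by influenza A NS1 in S. cerevisiae, measured by optical density at 600 nm. Assay medium contained 2% galactose at pH 6.0; NS1-free yeast of the same strain were the positive control.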
Pf growth 48h – inhibits P. falciparum growth in the first generation, 48 h; P. falciparum luciferase growth in erythrocytes, 48 h; Potency, µM (top dose mostly 28.7 µM), inactives show at the highest dose activity change, negative = inhibition, most hits filed as inhibitors; hit rate 5.9% among 310,000; AID 504832; also: potency is read from the fitted curve at half-maximal effect; % is scaled to controls: 0 for no effect and ±100 for the full control effect
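A one-generation exposure of luciferase-tagged malaria parasites in RPMI 1640/Albumax erythrocyte culture, 37 C and 5% CO2. Inhibition is inferred from decreased luminescence after adding detection reagent.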
The depositor's hits bear a star; ? = inconclusive; nt = not tested or not shown; [ ] = another dose, or the depositor's remark. Unless noted, calls follow the shape of the dose curve; as a rule, active = well fitted curve in the direction sought with a large enough effect; inconclusive = small, poorly fitted or top-dose-only effect, or another doubt; inactive = no such curve, though single readings can be large; an effect the other way counts as inactive or inconclusive.

SMILES | CHX counter | Pf growth 96h | Sm TGR block | Shiga inhibitor | NS1 inh | Pf growth 48h
CCC(C)S(=O)(=O)c1oc(-c2cccs2)nc1S(=O)(=O)c1ccccc1 (stereo not drawn) | nt | nt | 0.71µM* | nt | nt | nt
COCCNC(=O)/C(C#N)=C/c1cc(C)n(-c2ccc(C)cc2)c1C | 49* | 7% | -33% | 63* | -7% | 0%
COc1ccc(/C=N/NC(=O)c2ccc(NS(=O)(=O)c3cccs3)cc2)cc1 | nt | 34% | 3% | nt | nt | 12%
Cc1cc(C)nc(N/N=C/c2ccccc2)n1 | -2 | 17% | -9% | -15 | -7% | 18%
COc1cccc(N2CCN(C(=O)c3c4c(nc5ccccc35)C(=O)N(C3CCCCC3)C4)CC2)c1 | nt | nt | 4% | nt | nt | nt
COc1ccccc1CNC(=O)C1CC2Cn3c(nc4cc(C)c(C)cc43)C2N1C (stereo not drawn) | nt | ? | -16% | nt | nt | ?
CC(C)(C)c1ccc(C2SCC(=O)N2c2cccc(C(=O)O)c2)cc1 (stereo not drawn) | 11 | ? | -5% | 8 | 3% | 10%
Nc1nonc1-c1noc(-c2ccccc2)n1 | 42* | 38% | -4% | 57* | 18% | 62%
CCOc1ccc(/C=C2/SC(=O)NC2=S)cc1 | 35* | ? | 45µM* | 46* | -33% | 4%
O=C(CNC(=S)N(Cc1ccccc1Cl)C1CCCC1)NCCN1CCOCC1 | -2 | 38% | -6% | 19 | nt | 10µM*
CCC(C(=O)NCc1ccc(OC)c(OC)c1)n1nc(C)c2c(C)n(-c3ccc(C)cc3)nc2c1=O (stereo not drawn) | nt | nt | -3% | nt | nt | nt
CN(Cc1ccccc1)C(=O)c1ccc2c(c1)OCCO2 | 11 | nt | -9% | 15 | -7% | 23%
Cn1c([N+](=O)[O-])cnc1CN1CCN(CCO)CC1 | nt | nt | nt | nt | -2% | nt
Cc1cc(C)cc(N(CC(=O)NCc2ccc(F)cc2)C(=O)CCC(=O)Nc2ccccn2)c1 | -1 | -3% | 8% | -15 | ? | 13µM*
CN(Cc1cccs1)C(=O)/C=C/c1ccccc1[N+](=O)[O-] | 31 | -18% | 0% | 69* | nt | -5%
O=C(NNC1=Nc2ccccc2SC1)c1ccccc1F | 39* | ? | -1% | 72* | -1% | ?
COc1ccc(CCN(CC(=O)NC2CCCC2)C(=O)Cn2nnc(-c3ccc(C)o3)n2)cc1OC | 5 | -19% | 0% | -8 | 4% | 0%
CCC(C(=O)Nc1cc(F)ccc1F)n1nc(C)c2c(C)n(-c3ccc(C)cc3)nc2c1=O (stereo not drawn) | -2 | 8.3µM* | 1% | 2 | 2% | ?
COc1ccccc1NC(=O)CCN1CCC(C(N)=O)CC1 | nt | nt | -1% | nt | nt | nt
O=C(Oc1cccc(OC(=O)c2ccco2)c1)c1ccco1 | -1 | 15µM* | 1% | -2 | -17% | -23%
Cc1cc(C(=O)N2CCC(C(=O)O)CC2)c(C)o1 | 2 | 46% | 0% | -4 | -3% | 11%
CCOc1ccc2c(c1)c(=O)c(S(=O)(=O)c1ccc(CC)cc1)cn2Cc1cccc(Cl)c1 | nt | nt | 0% | nt | nt | nt
O=C(O)c1ccc(N/N=C/c2cn(Cc3ccccc3F)c3ccccc23)cc1 | 67* | 8% | -27% | 32 | 5% | 73%
COc1ccc(CCNC(=O)CSc2nncs2)cc1 | 5 | 2% | 4% | 14 | 6% | -3%
Cc1ccc(NC(=O)Nc2cccc([N+](=O)[O-])c2)nc1 | 20* | ? | 0% | 85* | nt | 83%
N=C(N)SCc1nc(-c2ccc(Cl)cc2)no1 | nt | nt | nt | nt | -6% | nt
CCOC(=O)c1sc(Nc2cccc(Cl)c2)nc1C | 51* | 0% | 12% | 70* | -5% | 97%
O=C(CC(Nc1ccccc1Cl)C(=O)OCC(=O)c1cccs1)c1ccccc1 (stereo not drawn) | 53* | 132% | ? | 69* | -21% | 318%
